Consider 47 compounds from PMC4336329 (PLoS ONE, 2015).

Among all 310,000 compounds or so, about 14,000 (4.5%) showed an effect of 50% or more. The effect is printed as a negative number. The full list was thinned out, with strong results kept by preference.
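Further: peak tail current of the secondary pulse compared with the same well before compound.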

For this assay, the target named is human ether-à-go-go-related gene (hERG) potassium channel (human, UniProt Q12809). Nature of the assay: primary screen, population patch clamp on CHO cells stably expressing hERG; higher = less effect of the substance.
human ether-à-go-go-related gene (hERG) potassium channel, sequence (Q12809 whole entry, looked up): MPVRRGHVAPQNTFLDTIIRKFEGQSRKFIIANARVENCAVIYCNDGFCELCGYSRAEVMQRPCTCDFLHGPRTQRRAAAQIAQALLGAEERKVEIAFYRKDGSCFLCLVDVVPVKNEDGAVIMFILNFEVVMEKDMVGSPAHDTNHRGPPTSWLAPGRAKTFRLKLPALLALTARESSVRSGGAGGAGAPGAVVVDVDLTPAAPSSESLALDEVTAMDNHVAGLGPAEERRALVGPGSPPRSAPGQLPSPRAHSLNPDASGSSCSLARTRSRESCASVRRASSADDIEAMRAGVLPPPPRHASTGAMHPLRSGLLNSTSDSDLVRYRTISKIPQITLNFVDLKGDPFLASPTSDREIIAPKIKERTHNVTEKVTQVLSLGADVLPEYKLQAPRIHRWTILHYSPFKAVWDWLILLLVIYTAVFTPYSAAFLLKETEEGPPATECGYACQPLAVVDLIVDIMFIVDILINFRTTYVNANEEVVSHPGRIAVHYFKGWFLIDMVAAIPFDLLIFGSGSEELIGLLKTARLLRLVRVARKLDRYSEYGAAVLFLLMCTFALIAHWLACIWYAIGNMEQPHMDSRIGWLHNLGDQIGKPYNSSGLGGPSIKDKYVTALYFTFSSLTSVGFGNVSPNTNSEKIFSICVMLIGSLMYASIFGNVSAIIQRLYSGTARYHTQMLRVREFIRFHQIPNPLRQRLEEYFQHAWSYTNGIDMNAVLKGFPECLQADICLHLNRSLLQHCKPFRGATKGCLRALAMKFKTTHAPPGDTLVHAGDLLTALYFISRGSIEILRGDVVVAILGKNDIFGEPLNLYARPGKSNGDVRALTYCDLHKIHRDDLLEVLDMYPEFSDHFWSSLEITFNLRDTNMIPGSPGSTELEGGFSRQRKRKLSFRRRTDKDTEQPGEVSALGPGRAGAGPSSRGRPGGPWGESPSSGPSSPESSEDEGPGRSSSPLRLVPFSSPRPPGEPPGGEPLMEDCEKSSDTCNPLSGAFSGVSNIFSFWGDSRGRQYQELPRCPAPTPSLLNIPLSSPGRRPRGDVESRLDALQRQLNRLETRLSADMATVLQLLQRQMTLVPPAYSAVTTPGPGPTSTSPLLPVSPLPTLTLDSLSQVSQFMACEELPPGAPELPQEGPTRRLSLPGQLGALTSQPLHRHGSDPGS
Consider `COc1ccc(CCNc2cc(C)[nH]c(=O)c2)cc1OC`, for which the “hERG current change (%, negative = inhibition) at 10uM” value turned out to be 29.6%.
`Cc1c(-c2cccc(Cl)c2)nc2ccccc2c1C(=O)N1CCC2(CC1)OCCO2`: the “hERG current change (%, negative = inhibition) at 10uM” value is on record as -47.4%.
In the case of `Cc1ccc(Nc2ccc(C(=O)O)cc2[N+](=O)[O-])cc1` it was 15.1%.
In the case of `Cc1cc(SCC(=O)OCC(=O)N(C)C2CCS(=O)(=O)C2)c(C)cc1Br` (centres unmarked) it was -73.1%; in that of `O=C(NC(=S)Nc1ccc2ncccc2c1)c1ccccc1`, 2.36%.
In the case of `CC(Oc1ccc(F)cc1)C(=O)Nc1cc(S(=O)(=O)N2CCCCC2)ccc1N1CCOCC1` (centres unmarked) it was -5.21%; in that of `CCOC(=O)C1CCCN(c2nc3ccccc3nc2NS(=O)(=O)c2ccc(C)cc2)C1` (centres unmarked), -44.8%; in that of `COc1ccc(C2N(C(=O)c3ccccc3)CCN2C(=O)c2ccc(C)cc2)cc1` (centres unmarked), -24.9%.
For `Cc1ccc(S(=O)(=O)N2CCOCC2)cc1NC(=O)COC(=O)Cc1cccs1`, the “hERG current change (%, negative = inhibition) at 10uM” value is on record as -62.8%.
As to `COc1ccc(N2CCN(CC(O)COc3ccc(C)cc3C)CC2)cc1.Cl` (centres unmarked), the “hERG current change (%, negative = inhibition) at 10uM” value is listed as -67.8%.
Regarding `CCCCC(CC(C)O)c1n[nH]c(=S)n1-c1ccccc1` (centres unmarked), the “hERG current change (%, negative = inhibition) at 10uM” value is 3.1%.
Turning to `CCOC(=O)CNC(=S)N(CCCN1CCCCCC1)Cc1cccs1`, the “hERG current change (%, negative = inhibition) at 10uM” value is -65.8%.
Consider `C=CCn1cccc(C(=O)Nc2cc(OC)ccc2OC)c1=O`, for which the “hERG current change (%, negative = inhibition) at 10uM” value was found to be 1.46%.
In the case of `COCCn1c(CN2CCN(c3ccc(OC)cc3)CC2)nc2c1c(=O)n(C)c(=O)n2C` it was -9.23%.
In the case of `Cc1cccc(OCC(=O)NNC(=O)c2ccc([N+](=O)[O-])cc2)c1` it was 1.5%.
In the case of `Cc1ccc(SCC(=O)NCCc2ccc(F)cc2)cc1` it was -0.26%; in that of `COc1cc2c(c(OC)c1OC)-c1c(cc3c(c1OC)OCO3)[C@@H](OC(C)=O)[C@H](C)[C@H](C)C2`, -66.8%; in that of `COc1ccc(NC(=O)CCCn2c(=O)c3sccc3n(Cc3ccccc3)c2=O)cc1`, -20.8%.
Regarding `O=C(/C=C/c1ccccc1[N+](=O)[O-])N1CCN(C(=O)c2ccco2)CC1`, the “hERG current change (%, negative = inhibition) at 10uM” value is listed as -45.6%.
For `CC(C)N(CCNC(=O)c1nn(Cc2ccccc2)c(=O)c2ccccc12)C(C)C`, the “hERG current change (%, negative = inhibition) at 10uM” value was -66.1%.
In the case of `O=C(CNS(=O)(=O)c1ccccc1)OCC(=O)c1ccc([N+](=O)[O-])cc1` it was -3.22%; in that of `O=C(c1ccccc1C(=O)N1CCN(c2ccccc2F)CC1)N1CCN(c2ccccc2F)CC1`, -31%.
Consider `CCCCC[C@H]1CN(Cc2ccc(OC)cc2)C(=O)[C@@H]1CC(=O)NCc1ccccc1`, for which the “hERG current change (%, negative = inhibition) at 10uM” value is given as -38.6%.
As for `COc1ccc(NC(=O)N(CCc2ccccc2)Cc2cc3c(C)cc(C)cc3[nH]c2=O)cc1`, the “hERG current change (%, negative = inhibition) at 10uM” value is on record as 14%.
As for `COc1ccccc1N1CCN(C(=O)c2cc3cc(F)ccc3[nH]2)CC1`, the “hERG current change (%, negative = inhibition) at 10uM” value is given as 15.8%.
With `COC(=O)c1cc(Br)ccc1OC(=O)c1cccnc1`, the “hERG current change (%, negative = inhibition) at 10uM” value was 7.06%.
For `CCCCN(C(=O)c1cc(CC)c(C)s1)c1c(N)n(CCC)c(=O)[nH]c1=O`, the “hERG current change (%, negative = inhibition) at 10uM” value was -20.8%.
In the case of `O=C(Nc1cccc(Cl)c1)N(CCN1CCOCC1)Cc1cccc(Cl)c1` it was -22.1%; in that of `CCN1/C(=C\C=C(C(C)=O)C(C)=O)Sc2ccccc21`, -2.64%; in that of `Cc1ccc2c(CN3CCOCC3)cc(=O)oc2c1`, -27.6%.
Consider `O=C(C1CC(=O)N(c2ccc(Cl)cc2)C1)N1CCOCC1` (centres unmarked), for which the “hERG current change (%, negative = inhibition) at 10uM” value is -0.293%.
Take `CCOC(=O)C1(Cc2cccc(OC)c2)CCN(Cc2cccc(OC)c2O)CC1`: the “hERG current change (%, negative = inhibition) at 10uM” value is on record as -66%.
`O=C(CSc1nc(=O)n2ccccc2n1)N1CCN(c2ccccc2)CC1`: the “hERG current change (%, negative = inhibition) at 10uM” value is listed as -27.7%.
In the case of `O=C(O)C1C2C=CC(C3CC23)C1C(=O)O` (centres unmarked) it was 10.6%; in that of `COC(=O)c1cccc(S(=O)(=O)N2CCC(NC(=O)NC34CC5CC(CC(C5)C3)C4)CC2)c1`, 4.44%; in that of `COc1ccc(C2=NOC(C)(c3nnc(-c4ccncc4)o3)C2)cc1` (centres unmarked), 1.73%.
On to `COc1cc(C(=O)Nc2nc3ccc4nc(C)sc4c3s2)cc(OC)c1OC`, for which the “hERG current change (%, negative = inhibition) at 10uM” value is -5.34%.
In the case of `CCOC(=O)c1oc2ccccc2c1NC(=O)c1ccc(Cl)s1`, the “hERG current change (%, negative = inhibition) at 10uM” value worked out at 11.7%.
In the case of `Cc1nn(C)c(C(=O)N2CCN(C(=O)c3ccco3)CC2)c1[N+](=O)[O-]` it was 8.95%.
In the case of `COCc1ccc([C@@H]2C[C@H]3CN(Cc4cccnc4)C(=O)[C@]34CCCN24)o1` it was -3.38%; in that of `Cc1cc(C)cc(N(CC(=O)Nc2ccccc2-c2ccccc2)S(=O)(=O)c2ccccc2)c1`, 13.1%; in that of `Cn1cc([C@@H]2C[C@H]3CN(Cc4cccc(Cl)c4)C(=O)[C@]34CCCN24)c(-c2ccccc2)n1`, -63.3%.
In the case of `Cc1nn(Cc2ccccc2)c(C)c1C(=O)N1CCN(CC(=O)Nc2ccc(F)cc2)CC1` it was -62.6%; in that of `Cc1cccc(/C(N)=N/OC(=O)Cc2cccs2)c1`, -12.4%; in that of `COc1cc2cc(CN(CCc3cccc(C)c3)C(=S)NCCCN(C)C)c(=O)[nH]c2cc1OC`, -1.74%.
`COc1ccc(-c2oc(NC(=O)c3ccc(C)cc3)c(C#N)c2-c2ccc(OC)cc2)cc1`: the “hERG current change (%, negative = inhibition) at 10uM” value worked out at -11.6%.
In the case of `Cc1cc(C)c(NC(=O)Nc2ccccc2)c(C)n1` it was 23.4%.
